JMJD2E inh: JMJD2E (human) inhibition. Potency, µM (series often up to 57.1 µM), for the others: top-dose activity change, negative = inhibition, hits mostly inhibitors. hit rate 1.6% among 230,000. JMJD2E catalytic domain, FDH-coupled NADH fluorescence (FDH is formaldehyde dehydrogenase). AID 2147. B2RXH2; active = well fitted inhibition curve with a large enough effect, not every such curve was filed as active; inconclusive = small, poorly fitted or top-dose-only effect, or another doubt; inactive = no such curve, though single readings can be large or run the other way;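 note: potency is the fitted concentration of half-maximal effect; 0% = wells with enzyme and -100% = buffer wells without enzyme; nearly all actives have a fitted effect of over 50% in size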
Target sequence (B2RXH2 1-337 limits assumed): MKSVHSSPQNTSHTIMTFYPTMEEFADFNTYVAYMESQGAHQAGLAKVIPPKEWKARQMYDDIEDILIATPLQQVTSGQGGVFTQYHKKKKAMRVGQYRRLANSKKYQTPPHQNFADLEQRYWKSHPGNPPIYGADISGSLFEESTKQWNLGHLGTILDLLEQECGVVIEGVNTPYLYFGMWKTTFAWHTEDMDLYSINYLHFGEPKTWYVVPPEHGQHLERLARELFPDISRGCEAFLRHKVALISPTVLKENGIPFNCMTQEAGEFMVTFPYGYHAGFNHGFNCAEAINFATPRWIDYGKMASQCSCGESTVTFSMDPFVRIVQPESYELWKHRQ
Tau fluor counter: counter-screen for tau fibril formation inhibitors; tau K18 P301L Alexa594 fluorescence, heparin fibrillization; Potency, µM (highest dose often 57.7 µM), for the others: at the highest dose activity change, negative = decrease; hit rate 0.93% among 280,000; note: potency is the fitted concentration of half-maximal effect; nearly all actives have a fitted effect of over 55% in size
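Human tau K18 P301L (15 uM unlabeled, 0.24 uM Alexa 594-labeled) in 100 mM sodium acetate pH 7 with 20 uM heparin, 6 hr at 37 C. ThT 30 uM added, 1 hr ambient; Alexa 594 FP and total fluorescence read at 555/632 nm.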
NPSR antag: neuropeptide S receptor (human) antagonism, cAMP; AID 1461; CHO-NPSR cells, cAMP TR-FRET, antagonist mode; hit rate 1% among 220,000; Potency, µM (highest dose often 38.3 µM), without a hit: at the top dose activity change, negative = inhibition, actives largely listed as inhibitors; note: potency is the fitted concentration of half-maximal effect; nearly all actives have a fitted effect of over 50% in size
Tau fibril FP: inhibitors of human tau fibril formation; P10636; K18 P301L tau heparin fibrillization, Alexa594 FP, 6 h; Potency, µM (doses to about 57.7 µM), without a hit: at the top dose activity, negative = inhibition, most hits filed as inhibitors; hit rate 0.39% among 280,000; note: potency is the fitted concentration of half-maximal effect; nearly all actives have a fitted effect of over 55% in size
Target sequence (P10636 561-689 P618L limits assumed): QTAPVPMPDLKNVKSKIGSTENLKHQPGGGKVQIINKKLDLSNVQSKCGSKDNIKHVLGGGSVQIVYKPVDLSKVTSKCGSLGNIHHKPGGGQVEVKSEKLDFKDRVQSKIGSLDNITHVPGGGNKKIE
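Human tau K18 […] P301L fragment, 15 uM unlabeled plus 0.24 uM Alexa 594-labeled tau (final), with compound and 20 uM heparin in 100 mM sodium acetate pH 7; 6 hr at 37 C, then Alexa 594 FP read.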
Tau fibril ThT: tau fibrillization inhibition (ThT binding) | P10636 | recombinant tau K18 P301L, heparin-induced fibrillization, ThT fluorescence | Potency, µM (doses to about 57.4 µM), for inactives: top-dose activity, negative = inhibition, hits mostly inhibitors | hit rate 2.1% among 270,000; note: potency is the fitted concentration of half-maximal effect; nearly all actives have a fitted effect of over 55% in size
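Using a mix of unlabeled (15 uM) and Alexa 594-labeled (0.24 uM) tau K18 P301L, heparin-triggered fibrillization over 6 hr at 37 C was scored by ThT fluorescence.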
PNC assembly inh: blocks assembly of the perinucleolar compartment; PC3M PTB-GFP, PNC prevalence imaging, 16 h; active compounds read low; activity change (PNC), negative = inhibition, % at 10 µM; hit rate 3.1% among 140,000; AID 2417;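 active = readout at or below -70, meaning at least 70% loss of cells showing the perinucleolar compartment, a nuclear body marking cancer cells; inconclusive = readout between -30 and a set limit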;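 note: plate controls were DMSO wells for no effect and camptothecin positive control wells for full effect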
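PC3M cells stably expressing PTB-GFP, 750–1000 cells/well, treated 16 h at 37 °C with compound (23 nl of library stock), in duplicate. After paraformaldehyde fixation and Hoechst stain, imaged at 20x; PNC prevalence scored by image analysis.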
The depositor's hits bear a star; ? = inconclusive; nt = no result given; [ ] = remark or other dose. Hits are enriched below; roughly 5.1% of the tested compounds scored in any of these assays. Unless noted, calls come from the whole dose curve; as a rule, active = well fitted curve in the direction sought with a large enough effect; inconclusive = small, poorly fitted or top-dose-only effect, or another doubt; inactive = no such curve, though single readings can be large; an effect the other way counts as inactive or inconclusive. Unless noted, % is set by controls: 0 for no effect and ±100 for the full control effect.

SMILES	JMJD2E inh	Tau fluor counter	NPSR antag	Tau fibril FP	Tau fibril ThT	PNC assembly inh
O=[N+]([O-])c1ccc(N2CCCCC2)nc1N1CCCCC1	2%	-22%	36%	0%	?	nt
COc1ccc2[nH]c3c4c(ccc3c2c1)C(=O)C=CC4=O	?	2µM*[quencher]	?	11µM*	3.5µM*	nt
CN(Cc1ccccc1)c1ccc(-c2nc(-c3ccccn3)no2)cc1[N+](=O)[O-]	nt	2%	nt	4%	4%	nt
Cc1sc(NC(=O)c2ccco2)c(CN2CCC(C)CC2)c1C	-12%	-16%	?	0%	-12%	-5
Nc1ccc2oc(-c3ccc4nc[nH]c4c3)nc2c1	?	?	16%[46.1 µM]	4%	14µM*	-2
O=c1c(S(=O)(=O)c2ccccc2)cn(Cc2ccc(F)cc2)c2cc(N3CCOCC3)c(F)cc12	nt	-9%	nt	-5%	-4%	nt
Nc1cc(=O)nc(SCC(=O)Nc2ccc(F)cc2)n1-c1ccc(Cl)cc1	nt	-13%	nt	-2%	-8%	nt
O=C(Nc1nc(=O)n(C(=O)C2CC2)s1)c1ccccc1	4%	-19%	-30%[46.1 µM]	?	11µM*	20
CCOC(=O)C1=C(N)OC2=C(C(=O)CCC2)C1c1sccc1C (stereo unspecified)	2%	-9%	-10%	-5%	-3%	-2
CCN(c1ccccc1)S(=O)(=O)c1ccc(NC(=O)c2nc(SC)ncc2Cl)cc1	nt	?	nt	-14%	0%	nt
Cc1csc2nc(COC(=O)CNC(=O)c3ccc(F)cc3)cc(=O)n12	nt	-1%	nt	0%	-2%	nt
COc1cc(OC)cc(C(=O)N2CCN(C(=O)COc3ccccc3)CC2)c1	nt	-8%	nt	0%	-3%	nt
Cn1c(=O)cc2c3c(c(N4CCCCC4)ccc31)C(=O)c1ccccc1-2	-1%	13µM*[quencher]	-12%	?	11µM*	nt
COc1cc(C(c2c(C)[nH][nH]c2=O)c2c(C)[nH][nH]c2=O)ccc1OS(=O)(=O)c1ccccc1	-27%	-17%	2%[46.1 µM]	6%	?	11
CC(=O)Nc1ccc(S(=O)(=O)NCCc2csc3nc(-c4cccc(C)c4)nn23)cc1	nt	-15%	nt	-17%	-3%	nt
O=C(Nc1ccc(Cl)cc1)Nc1nc(-c2sccc2Br)cs1	3%	?	-16%[46.1 µM]	?	?	40
CCOc1ccc2nc(Cl)c(C3CC(c4ccc(C)cc4)=NN3C(=O)CCCC(=O)O)cc2c1 (stereo unspecified)	nt	-11%	nt	3%	?	nt
C/C=C/COc1nc2c(c(=O)n(C)c(=O)n2C)n1C	-4%	5%	5%[46.1 µM]	0%	6%	-100*
COc1ccc(N2CCN(C(=O)Cn3nc(Cc4cccnc4)c4ccccc4c3=O)CC2)cc1	nt	-14%	nt	0%	-11%	nt
Cc1cccc(OCCCC(=O)NC(C)C)c1	1%	-4%	4%[46.1 µM]	-5%	-10%	-80*
O=C1c2ccccc2C(=O)C12OC(c1ccccc1)C1(C(=O)c3ccccc3C1=O)C2c1cccc([N+](=O)[O-])c1 (stereo unspecified)	6%	-10%	-27%[46.1 µM]	-1%	-2%	-100*
CCCC(=O)N(CCN(C(=O)CCC)c1ccccc1)c1ccccc1	11%	0%	-14%[46.1 µM]	0%	0%	-100*
Cc1oc(/N=C/c2c(O)ccc3ccccc23)c(C#N)c1C	?	-30%	1%[46.1 µM]	?	18µM*	30
CCn1cnc2scc(-c3ccccc3)c2c1=O	-1%	3%	7%[46.1 µM]	1%	8%	-107*
O=C(COc1ccc(Cl)cc1)Nc1sc2c(c1C(=O)Nc1cccc(Cl)c1)CCCC2	nt	-8%	nt	?	13µM*	nt
SMILES	JMJD2E inh	Tau fluor counter	NPSR antag	Tau fibril FP	Tau fibril ThT	PNC assembly inh
C=C(C)C(O)/C=C/c1ccc(C)cc1 (stereo unspecified)	nt	-10%[11.6 µM]	nt	2%[11.6 µM]	-12%[11.5 µM]	nt
Cc1ccc(NS(=O)(=O)c2ccc(Br)s2)nc1	-14%	-15%	19%	?	28µM*	nt
CC(=O)c1ccc(NC(=O)CC2Nc3cccc4cccc(c34)NC2=O)cc1 (stereo unspecified)	?	25µM*[quencher]	-5%	?	14µM*	nt
C1=Nc2ccccc2CN1c1ccccc1	7%	6%	16%	1%	9%	18
CCCOP(=O)(c1ccc(N(C)C)cc1)C(O)c1ccncc1 (stereo unspecified)	18µM*	-2%	1%[46.1 µM]	-5%	-10%	-9
CCNc1cc(N2CCCC2)ccc1[N+](=O)[O-]	-2%	-13%	0%	0%	11µM*	-22
CC1(c2ccccc2)CC(C)(C)N2C(=O)C3(C(C#N)=C(N)Oc4cc(O)ccc43)c3cccc1c32 (stereo unspecified)	-2%	?	?	25µM*	-19%	-30
Cc1cccc(NC(=O)CN2C(=O)c3cccnc3Oc3ccc(Cl)cc32)c1C	nt	-17%	nt	-2%	?	nt
COc1ccc(N2CCN(C(c3ccc(F)cc3)c3sc4nc(-c5ccco5)nn4c3O)CC2)cc1 (stereo unspecified)	nt	?	nt	1%	?	nt
CCc1ccc(-c2nc(C(N)=O)c3[nH]c(=O)n(-c4ccccc4OC)c3n2)cc1	?	-17%	-13%[46.1 µM]	-2%	-14%	-106*
Cn1cc(/C=N/n2cnc3scc(-c4ccc(Cl)cc4)c3c2=O)c2ccccc21	-28%	-11%	22%[46.1 µM]	-7%	-14%	-99*
O=C(Nc1ccccc1OC(=O)c1ccc(Cl)cc1)c1ccc(Cl)cc1	5%	-12%	-10%[46.1 µM]	0%	-3%	-94*
CC1=NN(C(N)=S)C(=O)C1N=Nc1ccccc1C (stereo unspecified)	6%	-15%	0%[46.1 µM]	4%	10µM*	-2
O=C1C=CC(=O)c2c(O)c(Cl)c(Cl)c(O)c21	5%	3%	nt	6%	?	nt
Nc1cccc(-c2nc3ccc(N)cc3s2)c1	?	?	-2%[46.1 µM]	8%	?	?
COC(=O)c1ccc(C2Nc3c(C)cc(C)cc3C3C=CCC32)cc1 (stereo unspecified)	nt	-18%	nt	-5%	?	nt
O=C1C(c2ccc(C(F)(F)F)cc2)=C(Nc2ccc(Cl)cc2)c2ccccc21	nt	?	nt	-8%	-12%	nt
Cc1oc(-c2ccc(C(=O)NCc3ccccc3)cc2)nc1CN1CCc2ccccc21	nt	?	nt	10%	-15%	nt
CCN(CC)c1ccc(/C=N/NC(=O)c2cc(C)nc3ccccc23)cc1	-16%	?	-22%	15%	?	nt
O=C(/C=C/c1cccs1)Nc1scc(-c2ccccc2)c1C(=O)O	5µM*	-7%	-5%	5%	?	nt
S=C(NCc1cccc(Cl)c1)NC1CCCCC1	3%	?	-28%	-2%	2%	-109*
